hcDAF12 agonist: H. contortus DAF-12 nuclear receptor activators, primary screen, cell-based, luminescence, HEK293, lit1-tk-luc reporter. HEK293 hcDAF-12 lit1-tk-luc reporter; 0% DMSO, 100% Δ7-dafachronic acid. activation, % at 6.8 µM. 370,000 tested, 1.4% active. AID 652067, 2013;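 active = activation above the mean of all tested compounds plus 3 SD, cut at about 5.5% in these data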;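 also: 100% = response to 3 µM Δ7-dafachronic acid high control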
ssDAF12 agonist: S. stercoralis DAF-12 nuclear receptor activators, primary screen, cell-based, luminescence, HEK293, GRIP1 co-expression, lit1-tk-luc. 370,000 tested, 1% active. HEK293 ssDAF-12/GRIP1 lit1-tk-luc reporter; % of 3 µM dafachronic acid response. Nuclear hormone receptor DAF-12 (Strongyloides stercoralis). AID 652126, 2013. activation, % at 6.8 µM;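 active = activation above the mean over all tested compounds plus 3 SD, cut at about 0.9% in these data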;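 also: 0% = DMSO-only wells and 100% = 3 µM delta7-dafachronic acid wells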
hgDAF12 agonist: H. glycines DAF-12 receptor agonists, primary screen, cell-based, luminescence, HEK293, GAL4 fusion, UAS-luciferase. HEK293 GAL4-hgDAF12 UAS-luciferase reporter, agonist luminescence; normalized to butyrate control. activation, % at 6.8 µM. 370,000 tested, 1.8% active. Nuclear hormone receptor DAF-12 (Heterodera glycines), GAL4 fusion;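 active = activation above a cutoff set at the mean of all screened compounds plus 3 SD, cut at about 10% in these data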;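 also: 0% = DMSO wells and 100% = sodium butyrate wells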
DAX1 inh-1: DAX1 (NR0B1) inhibitors on StAR promoter, primary screen, cell-based, luminescence, SF-1 (NR5A1), full-length DAX-1; 370,000 tested, 1.1% active; HEK293T StAR-luciferase reporter, SF-1/DAX-1 repression relief; inhibition, % at 6.8 µM;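 active = inhibition above the mean over all tested compounds plus 3 SD, cut at about 3.6% in these data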;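 also: 0% = DAX-1 cells with DMSO and 100% = cells lacking DAX-1 with DMSO; higher inhibition means more luminescence from relief of DAX-1 repression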
DAX1 inh-2: DAX1 (NR0B1) inhibitors, primary screen, cell-based, HEK293, Gal4-DAX1, luciferase luminescence; Nuclear receptor subfamily 0 group B member 1 (Homo sapiens), P51843; AID 504766, 2011; HEK293 Gal4-DAX1 luciferase reporter; inhibition, % at 6.75 µM; 340,000 tested, 0.99% active;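 active = inhibition above the mean over all tested compounds plus 3 SD, cut at about 4.2% in these data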;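 also: 0% = DAX1-transfected cells with DMSO and 100% = empty-vector control cells with DMSO; inhibition shows as a rise in luminescence from relieved DAX1 repression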
Target sequence (P51843 207-470 limits assumed): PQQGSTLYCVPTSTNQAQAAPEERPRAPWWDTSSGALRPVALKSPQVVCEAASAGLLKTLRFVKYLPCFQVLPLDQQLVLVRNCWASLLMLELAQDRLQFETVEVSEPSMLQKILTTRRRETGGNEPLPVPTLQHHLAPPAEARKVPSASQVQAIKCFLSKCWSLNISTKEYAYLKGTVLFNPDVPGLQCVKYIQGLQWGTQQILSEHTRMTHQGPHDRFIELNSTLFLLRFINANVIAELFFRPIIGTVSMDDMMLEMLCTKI
LXR ag: LXR agonists, Gal4 luciferase reporter, confirmation, counter-screen for hcDAF-12 agonist project, cell-based, luminescence, HEK293, H. contortus campaign; shares compounds with hcDAF12 agonist; HEK293 Gal4-LXR tk-luc reporter, 24 h; normalized: DMSO 0%, positive control 100%; activation, % at 6.8 µM; 3,400 tested, under 10 active; AID 743027, 2013;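 active = mean percent activation of the reporter above a cutoff set as the average over tested compounds plus their standard deviation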
hcDAF12 conf: H. contortus DAF-12 receptor agonists, confirmation, cell-based, luminescence, HEK293, lit1-tk-luc, triplicate. HEK293 hcDAF-12 lit1-tk-luc reporter; % of Δ7-dafachronic acid response. 3,400 tested, 61% active. activation, % at 6.8 µM. shares compounds with hcDAF12 agonist;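 active = mean activation across triplicate tests above the threshold derived from the earlier primary screen, cut at about 5.5% in these data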;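 also: 0% = DMSO only wells and 100% = 3 µM Δ7-dafachronic acid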
hgDAF12 conf: H. glycines DAF-12 receptor agonists, confirmation, cell-based, luminescence, HEK293, GAL4-LBD fusion | activation, % at 6.8 µM | AID 743050, 2013 | HEK293 GAL4-hgDAF12 luciferase reporter, agonist mode; percent of butyrate response | 3,300 tested, 80% active | shares compounds with hgDAF12 agonist;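 active = mean activation over triplicate wells above the hit cutoff derived from the earlier primary screen, cut at about 11% in these data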;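 also: 0% = DMSO low control and 100% = 2 mM sodium butyrate high control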
LXR ag 2: LXR agonists, Gal4 luciferase reporter, confirmation, counter-screen for hgDAF-12 agonist project, cell-based, luminescence, HEK293, H. glycines campaign | shares compounds with hgDAF12 agonist | 24 h | activation, % at 6.8 µM | 3,300 tested, under 10 active | AID 743051, 2013;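 active = mean activation of the triplicate above a set limit carried over from the primary screen, none filed active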
The depositor's hits bear a star; . = no result given. Most compounds without a hit are left out; they make up all but 4.1% or so of the library.

SMILES | hcDAF12 agonist | ssDAF12 agonist | hgDAF12 agonist | DAX1 inh-1 | DAX1 inh-2 | LXR ag | hcDAF12 conf | hgDAF12 conf | LXR ag 2
O[C@@H](CNC[C@H](O)c1ccccc1)c1ccccc1 | 0 | -1 | 0 | 0 | -1 | . | . | . | .
CCc1nc2ccc(C(=O)N3CCN(C(=O)c4ccco4)CC3)cn2c1N(C)C(=O)c1cccc(OC)c1 | -2 | -1 | 4 | 0 | . | . | . | . | .
COc1ccc(Cn2cc(CN3CC(N4CCSCC4)CS3(=O)=O)nn2)cc1 (stereo unspecified) | 0 | -1 | 0 | -3 | . | . | . | . | .
O=C(COc1ccccc1)N1CCc2ccccc21 | 8.5* | -1 | 14* | 1 | 1 | 1 | 6.4* | 12* | 1
CCC(C)(C)C1CCc2[nH]nc(C(=O)N/N=C(\C)c3ccco3)c2C1 (stereo unspecified) | -2 | -1 | -4 | -1 | 2 | . | . | . | .
O=[N+]([O-])c1ccc2nc(-c3ccc(Cl)cc3)[nH]c2c1 | 9.9* | 1.2* | 22* | 4.1* | 4 | 1 | 5.9* | 20* | 1
CCOC(=O)N/N=C/c1cc(C)n(-c2ccccc2)c1C | -1 | -2 | -1 | 0 | -2 | . | . | . | .
C/C(N)=C(/C#N)C(=O)CSc1nc2ccc(C)cc2[nH]1 | 11* | 1.4* | 17* | 4.3* | 2 | 1 | 7.1* | 16* | 1
C=CCN=C1NC(c2ccc(Cl)cc2)C(C(=O)OC)=C(C)N1Cc1ccccc1C(F)(F)F (stereo unspecified) | -1 | -1 | -1 | 0 | . | . | . | . | .
COC(=O)[C@]12C[C@H](CC(=O)NCc3ccc(C)o3)C(=O)N(Cc3ccc4c(c3)OCO4)C1=C[C@H](C(C)C)O[C@@H]2C1CC1 | -2 | -2 | -2 | -2 | . | . | . | . | .
Nc1ccn([C@@H]2O[C@H](C(=O)N[C@H](Cc3ccccc3)C(=O)N3CCC(F)(F)CC3)[C@@H](O)[C@H]2O)c(=O)n1 | -1 | -1 | 3 | 1 | . | . | . | . | .
COc1ccc(/C=C/C(=O)c2ccccc2)c(OC)c1 | 5 | 1 | 14* | 2 | 4 | . | . | 14* | 1
CCOC(=O)c1sc(NC(=S)NC(=O)c2ccccc2)nc1C | 5.9* | 0 | 16* | 3 | 2 | . | . | 12* | 0
N#Cc1cc2ccccc2nc1SCc1ccccn1 | 20* | 4.7* | 17* | 4.3* | 2 | 1 | 9.2* | 16* | 1
O=C(Nc1cc(Cl)ccc1N1CCOCC1)c1ccc(Br)o1 | 0 | -1 | 1 | -1 | 0 | . | . | . | .
O=C(Nc1ccccc1)c1cc2ccc3ccccc3c2s1 | 12* | 2.8* | 15* | 1 | 4.4* | 1 | 9.8* | 16* | 1
CCOC(=O)[C@@]12CCCC3=C1N(CCC3)C(=O)[C@H]2CC(=O)NCCCCc1ccccc1 | -1 | -1 | -3 | 0 | . | . | . | . | .
CC(=O)c1cccc(NC(=O)c2cccc3c(-c4cnn(C)c4)coc23)c1 | 1 | -1 | -2 | -1 | . | . | . | . | .
O=C(N/N=C/c1cccnc1)c1[nH]ncc1Br | 6.8* | 0 | 13* | 1 | 0 | 0 | 1 | 5 | 0
COc1ccccc1NC(=O)c1cc2ccccc2o1 | 16* | 1.9* | 14* | 2 | 3 | 1 | 15* | 22* | 1
Nc1nc(N)nc(-c2cccc(Br)c2)n1 | 1 | 0 | 14* | 4.2* | 3 | . | . | 11* | 0
O=C(N/N=C/c1cccc2ccccc12)c1cccs1 | 8.2* | 1 | 17* | 3 | 4.5* | 1 | 7.3* | 16* | 1
O=C(NCCc1c[nH]c2ccccc12)c1ccccc1 | 2 | -1 | 7 | 0 | 1 | . | . | . | .
COc1cc2c(cc1OC)[C@@]1(c3ccccc3)CCCC[C@H]1[C@@H]2NC(=O)C(F)(F)F | 1 | 0 | 4 | 1 | . | . | . | . | .
CCOc1ccc(CCNC(=O)CCS(=O)(=O)c2ccc(OC)cc2)cc1OCC | 0 | -1 | -2 | 0 | 0 | . | . | . | .
SMILES | hcDAF12 agonist | ssDAF12 agonist | hgDAF12 agonist | DAX1 inh-1 | DAX1 inh-2 | LXR ag | hcDAF12 conf | hgDAF12 conf | LXR ag 2
Cc1ccc(-c2cc(-c3ccccc3C)[nH]n2)c(O)c1 | 6.8* | 1 | 14* | 3 | 2 | 1 | 5 | 17* | 1
CN(C)CCOC(=O)C12CC3(C)CC(C)(CC(C)(C3)C1)C2 | -1 | -1 | 0 | 1 | 2 | . | . | . | .
CCc1c(Cc2ccccc2)ncn1CCc1ccccc1OC | -3 | -1 | -5 | -3 | . | . | . | . | .
CCN(CC)c1ccc(C(=O)Nc2cccc(F)c2)cc1 | 7.2* | 0 | 15* | 2 | 1 | 1 | 4 | 19* | 1
NC(=O)C1(Nc2ccc(-c3ccc(Cl)cc3)cc2)CCCC1 | 0 | -1 | 2 | 0 | -1 | . | . | . | .
Cc1ccc2oc(-c3ccc(C)c(NC(=S)NC(=O)c4cccs4)c3)nc2c1 | 11* | 2.6* | 14* | 3.9* | 4.7* | 1 | 8.9* | 14* | 1
CC(C)c1ccc(OCc2cccc(C(=O)N/N=C/c3cccnc3)c2)cc1 | 4 | 1 | 21* | 3.9* | -6 | . | . | 18* | 1
Cc1cc(O)c(NC(=O)c2cccc([N+](=O)[O-])c2)cc1C | 7.0* | 2.5* | 17* | 1 | 4 | 0 | 9.2* | 11* | 0
Nc1[nH]c(C(=O)c2ccc(Br)cc2)c(-c2cccc3ccccc23)c1C(=O)NCCc1c[nH]c2ccccc12 | 1 | 1 | 2 | 0 | . | . | . | . | .

Assay outcomes deposited in PubChem by The Scripps Research Institute Molecular Screening Center.
